# Reference: PubChem BioAssay (EPA / NIEHS)
# “And” between values parts separate entries of the source, which are not always exact repeats. Equal values may be shown once. Results filed as inconclusive are left out. Some compounds were tested as several samples or in several runs, with calls that do not always agree. The source made the active and inactive calls. The calls were made as follows, unless noted: active = hit-call score of the fitted dose curve at least 0.9, where 1 is the maximum; inactive = score below 0.9.
# Assays:
# [1] = read-out: Monokine induced gamma interferon (MIG), CXCL9 (gene 4283); assay: BSK_3C_MIG: BioMAP Diversity Plus: 3C Assay for Monokine induced gamma interferon (MIG) Biomarker Activity (AID 2283021); conditions: primary human endothelial cells (HUVEC); actives raise or lower the signal;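 as to AC50: MIG protein level measured by immunoassay in the treated endothelial cultures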
# Outline: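 After 24 h of treatment, human umbilical vein endothelial cultures (3C system) had their MIG biomarker level determined by ELISA, with DMSO serving as negative control.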
# [2] = target: human Vitamin D Receptor (VDR), VDR (gene 7421) (UniProt P11473); assay: ATG_VDR_TRANS: Attagene TRANS-FACTORIAL HepG2 Assay for human Vitamin D Receptor (VDR) (AID 2283022; active = hit-call score of the fitted dose curve at least 0.9, where 1 is the maximum)
# Outline: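 Multiplexed TRANS reporter in HepG2; 24 h treatment; reporter mRNA by RT-PCR plus capillary electrophoresis; upregulation scored relative to DMSO.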
# [3] = BSK_3C_SRB: Viability Assessment in the BioMAP Diversity Plus: 3C Assay (AID 2283023); conditions: primary human endothelial cells (HUVEC);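 also: cells read 24 h after compound dosing; fitted both ways against DMSO so a hit may be signal rise or drop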
# Outline: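 Overt cytotoxicity is gauged in parallel confluent HUVEC cultures by SRB total-protein staining at the time of biomarker measurement, 24 h after dosing. Gain or loss of signal is fitted versus DMSO.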
# [4] = read-out: Matrix Metallopeptidase 1 (MMP1), MMP1 (gene 4312); assay: BSK_BE3C_MMP1: BioMAP Diversity Plus: BE3C Assay for Matrix Metallopeptidase 1 (MMP1) Biomarker Activity (AID 2283024); conditions: primary human bronchial epithelial cells; actives raise or lower the signal
# Outline: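 Dose cells, wait 24 h, run MMP1 ELISA; cells are human bronchial epithelial primaries. Both increases and decreases relative to DMSO counted.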
# [5] = read-out: Pselectin, SELP (gene 6403); assay: BSK_4H_Pselectin: BioMAP Diversity Plus: 4H Assay for Pselectin Biomarker Activity (AID 2283026); conditions: primary human endothelial cells (HUVEC); actives raise or lower the signal
# Outline: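 Human vascular endothelium from umbilical vein; P-selectin measured by ELISA at 24 h post-dose, with cytotoxicity checked by sulforhodamine B total-protein staining in parallel cultures (0.1% SRB after 10% TCA fixation, read at 560 nm).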
# [6] = BSK_4H_SRB: Viability Assessment in the BioMAP Diversity Plus: 4H Assay (AID 2283027); conditions: primary human endothelial cells (HUVEC);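 also: cells exposed to compound for 24 h before staining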;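 as to AC50: curves fitted both ways versus DMSO so AC50 may be loss or gain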
# Outline: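 Human umbilical vein endothelial cells were dosed with chemical and, after 24 h, fixed with 10% TCA, stained with 0.1% sulforhodamine B, and read at 560 nm to give total protein as a cytotoxicity measure. Bidirectional fitting relative to DMSO control.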
# [7] = BSK_BE3C_SRB: Viability Assessment in the BioMAP Diversity Plus: BE3C Assay (AID 2283028); conditions: primary human bronchial epithelial cells;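 also: measured 24 h after chemical dosing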;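 as to AC50: fitted both ways so AC50 may mark signal gain or loss versus DMSO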
# Outline: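 SRB total-protein staining (0.1%, after TCA fixation) of chemically dosed human bronchial epithelial primary cells at 24 h; DMSO serves as the negative control for bidirectional curve fitting.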
# [8] = read-out: Thrombomodulin, THBD (gene 7056); assay: BSK_3C_Thrombomodulin: BioMAP Diversity Plus: 3C Assay for Thrombomodulin Biomarker Activity (AID 2283029); conditions: primary human endothelial cells (HUVEC); actives raise or lower the signal
# Outline: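 Thrombomodulin ELISA, human primary HUVEC, 24 h post-dose; data fitted in both directions relative to DMSO.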
# [9] = read-out: Urokinase-type plasminogen activator receptor (uPAR), PLAUR (gene 5329); assay: BSK_4H_uPAR: BioMAP Diversity Plus: 4H Assay for Urokinase-type plasminogen activator receptor (uPAR) Biomarker Activity (AID 2283030); conditions: primary human endothelial cells (HUVEC); actives raise or lower the signal
# Outline: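 Endpoint derived via bidirectional curve fitting against DMSO baseline; readout was ELISA detection of uPAR on umbilical vein endothelial cells at 24 h post-treatment, with SRB-stained parallel cultures assessing cytotoxicity.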
# [10] = read-out: Vascular endothelial growth factor receptor 2 (Homo sapiens) (UniProt P35968); assay: BSK_4H_VEGFRII: BioMAP Diversity Plus: 4H Assay for Vascular endothelial growth factor receptor 2 (VEGFR2) Biomarker Activity (AID 2283031); conditions: primary human endothelial cells (HUVEC); actives raise or lower the signal;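 as to AC50: cell-surface VEGFR2 protein level quantified by ELISA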
# Outline: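 In this multiplexed HUVEC system, biomarker ELISA was performed after 24 h chemical exposure. Parallel SRB staining (TCA fixation, 560 nm) tracked cytotoxicity; DMSO served as baseline.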
# Sequence of human Vitamin D Receptor (VDR), VDR (gene 7421) (P11473 whole entry, looked up): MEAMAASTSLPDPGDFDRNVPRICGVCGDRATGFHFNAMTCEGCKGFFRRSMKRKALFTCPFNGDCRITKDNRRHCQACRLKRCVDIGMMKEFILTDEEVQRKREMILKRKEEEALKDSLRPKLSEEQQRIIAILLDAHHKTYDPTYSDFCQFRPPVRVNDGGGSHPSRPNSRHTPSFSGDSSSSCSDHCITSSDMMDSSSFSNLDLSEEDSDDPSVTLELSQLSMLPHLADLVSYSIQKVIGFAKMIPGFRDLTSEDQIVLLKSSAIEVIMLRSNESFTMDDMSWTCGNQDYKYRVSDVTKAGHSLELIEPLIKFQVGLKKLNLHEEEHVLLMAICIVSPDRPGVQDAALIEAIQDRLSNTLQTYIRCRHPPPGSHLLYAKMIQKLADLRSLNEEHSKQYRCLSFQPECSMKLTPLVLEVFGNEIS
SMILES,outcome [1],outcome [2],outcome [3],outcome [4],outcome [5],outcome [6],outcome [7],outcome [8],outcome [9],outcome [10],AC50 [8],AC50 [4],AC50 [1],AC50 [3],AC50 [6],AC50 [7],AC50 [5],AC50 [9],AC50 [10]
OCCCC(F)(F)C(F)(F)C(F)(F)F,inactive,inactive,inactive,inactive,inactive,inactive,inactive,inactive,inactive,inactive,–,–,–,–,–,–,–,–,–
O=C(O)C(F)(F)C(F)(F)C(F)(F)F,inactive,inactive,inactive,inactive,inactive,inactive,inactive,inactive,inactive,inactive,–,–,–,–,–,–,–,–,–
FC(F)(F)C(F)(F)C(F)(F)C(F)(F)C(F)(F)C(F)(F)C(F)(F)Br,inactive,inactive,inactive,inactive,inactive,inactive,inactive,inactive,inactive,inactive,1.29 µM (active),–,–,–,–,–,–,–,–
C=C(C)C(=O)OCC(F)(F)C(F)(F)C(F)(F)C(F)(F)C(F)(F)C(F)(F)C(F)(F)F,inactive,inactive,inactive,inactive,inactive,inactive,inactive,inactive,inactive,inactive,–,3.2 µM (active),–,–,–,–,–,–,–
O=C(O)C(F)(F)C(F)(F)C(F)(F)C(F)(F)C(F)(F)C(F)(F)C(F)(F)C(F)(F)Cl,inactive,inactive,–,–,inactive,–,–,–,inactive,inactive,48.5 µM (active) and 45.4 µM (active),7.12 µM (active) and 55.3 µM (active),55.1 µM (active),52.5 µM (active) and 45.1 µM (active),49.7 µM (active) and 52.2 µM (active),41.3 µM (active) and 29.4 µM (active),–,–,–
C=C(C)C(=O)OCCC(F)(F)C(F)(F)C(F)(F)C(F)(F)C(F)(C(F)(F)F)C(F)(F)F,inactive,inactive,inactive,inactive,inactive,inactive,inactive,inactive,inactive,inactive,–,–,–,–,–,–,–,–,–
C#C[C@]1(O)CC[C@H]2[C@@H]3CCc4cc(OC)ccc4[C@H]3CC[C@@]21C,inactive,inactive,inactive,inactive,inactive,inactive,inactive,inactive,inactive,inactive,–,–,–,–,–,–,–,–,–
OCC(F)(F)C(F)(F)C(F)(F)C(F)(F)C(F)(F)C(F)(F)F,inactive,inactive,inactive,inactive,inactive,inactive,inactive,inactive,inactive,inactive,–,–,–,58.5 µM (active),–,–,43.6 µM (active),47.8 µM (active),–
O=C(O)C(F)(F)C(F)(F)F,inactive,inactive,inactive,inactive,inactive,inactive,inactive,inactive,inactive,inactive,–,–,–,–,–,–,–,–,–
OCCCC(F)(F)C(F)(F)C(F)(F)C(F)(F)C(F)(F)C(F)(F)C(F)(F)F,–,inactive,–,–,inactive,–,–,inactive,–,–,–,49.7 µM (active) and 48.3 µM (active),49.2 µM (active) and 43.7 µM (active),32.6 µM (active) and 45.2 µM (active),49.4 µM (active) and 48.3 µM (active),49.1 µM (active) and 52.5 µM (active),41.8 µM (active),51.2 µM (active) and 47.3 µM (active),44.6 µM (active) and 45.4 µM (active)
NC(=O)C(F)(F)C(F)(F)C(F)(F)C(F)(F)F,inactive,inactive,inactive,inactive,inactive,inactive,inactive,inactive,inactive,inactive,38.8 µM (active),–,–,–,–,–,–,–,–
CC(C)(C)C(=O)CC(=O)C(F)(F)C(F)(F)C(F)(F)F,inactive,inactive,inactive,inactive,inactive,inactive,inactive,–,inactive,inactive,41.2 µM (active) and 47.3 µM (active),–,–,48.3 µM (active),–,–,5.95 µM (active),–,–
FC(F)(F)C(F)(F)C(F)(F)C(F)(F)CCI,inactive,inactive,inactive,inactive,inactive,inactive,inactive,inactive,inactive,inactive,–,30 µM (active),–,–,–,–,–,–,–
CCc1ccc(C(c2ccc(CC)cc2)C(Cl)Cl)cc1,inactive,inactive,–,–,inactive,–,inactive,inactive,–,–,–,7.64 µM (active),–,12.5 µM (active),15 µM (active),–,–,32.3 µM (active),13.1 µM (active)
Nc1ccc([N+](=O)[O-])cc1O,inactive,inactive,inactive,inactive,inactive,inactive,inactive,inactive,inactive,inactive,–,–,–,–,–,–,–,–,–
O[Si](c1ccccc1)(c1ccccc1)c1ccccc1,inactive,inactive,–,inactive,–,–,inactive,inactive,–,–,–,–,–,28.9 µM (active),13.8 µM (active),–,26.8 µM (active),4.82 µM (active),29.5 µM (active)

SMILES,outcome [1],outcome [2],outcome [3],outcome [4],outcome [5],outcome [6],outcome [7],outcome [8],outcome [9],outcome [10],AC50 [8],AC50 [4],AC50 [1],AC50 [3],AC50 [6],AC50 [7],AC50 [5],AC50 [9],AC50 [10]
O=C(O)C(F)(F)C(F)(F)C(F)(F)C(F)(F)F,inactive,inactive,inactive,inactive,inactive,inactive,inactive,inactive,inactive,inactive,31.2 µM (active),–,–,–,–,–,–,–,–
FC(F)(Br)C(F)(F)C(F)(F)C(F)(F)C(F)(F)C(F)(F)Br,inactive,inactive,inactive,inactive,inactive,inactive,inactive,inactive,inactive,inactive,–,–,–,–,–,–,–,–,–
CCCCCCOC(=O)c1ccccc1O,–,inactive,–,inactive,–,–,inactive,inactive,–,inactive,–,–,41.2 µM (active) and 40.8 µM (active),39.5 µM (active) and 43.2 µM (active),44.2 µM (active) and 42.6 µM (active),–,40.7 µM (active) and 41.9 µM (active),38.5 µM (active) and 44.3 µM (active),–
Cc1ccc(S(=O)(=O)OCC(F)(F)C(F)(F)C(F)(F)C(F)(F)C(F)(F)C(F)F)cc1,inactive,inactive,–,inactive,inactive,inactive,inactive,inactive,inactive,inactive,–,18.2 µM (active),–,45.5 µM (active) and 38.1 µM (active),–,–,–,46 µM (active),–
CC(CCl)OP(=O)(OC(C)CCl)OC(C)CCl (configuration not stated),inactive,inactive,inactive,inactive,inactive,inactive,inactive,inactive,inactive,inactive,–,–,–,–,–,–,–,–,–
CCCCC(CC)COP(=O)(O)OCC(CC)CCCC (configuration not stated),inactive,inactive,inactive,inactive,inactive,inactive,inactive,inactive,inactive,inactive,–,–,–,27.7 µM (active),–,–,–,–,–
FC(F)(F)C(F)(F)C(F)(F)CI,inactive,inactive,inactive,inactive,inactive,inactive,inactive,inactive,inactive,inactive,–,–,–,–,–,–,–,–,–
O=S(=O)(OCC(F)F)C(F)(F)F,inactive,inactive,inactive,inactive,inactive,inactive,inactive,inactive,inactive,inactive,–,–,–,–,–,–,–,–,–
CCc1c(Br)c(Br)c(Br)c(Br)c1Br,inactive,inactive,inactive,inactive,inactive,inactive,inactive,inactive,inactive,inactive,–,–,–,–,–,–,–,–,–
CCO[Si](CCC(F)(F)C(F)(F)C(F)(F)C(F)(F)C(F)(F)C(F)(F)F)(OCC)OCC,inactive,inactive,inactive,inactive,inactive,inactive,inactive,inactive,inactive,inactive,0.638 µM (active),–,–,–,–,–,–,–,–
O=C(Cl)C(F)(F)C(F)(F)C(F)(F)C(F)(F)C(F)(F)C(F)(F)C(F)(F)C(F)(F)F,inactive,inactive,–,–,inactive,inactive,–,inactive,inactive,inactive,–,50.8 µM (active) and 51.7 µM (active) and 52 µM (active),–,45 µM (active) and 50.8 µM (active) and 49.9 µM (active),30 µM (active),58.5 µM (active) and 46.6 µM (active) and 47.3 µM (active),–,–,30 µM (active)
N=C(N)C(F)(F)C(F)(F)C(F)(F)C(F)(F)C(F)(F)C(F)(F)C(F)(F)F,inactive,inactive,inactive,inactive,inactive,inactive,inactive,inactive,inactive,inactive,–,19.4 µM (active),–,54.9 µM (active),48.5 µM (active),–,–,–,–
O=C(O)C(F)(F)C(F)(F)C(F)(F)C(F)(F)C(F)(F)C(F)(F)C(F)(F)C(F)(F)C(F)(F)C(F)(F)C(F)(F)C(F)(F)F,inactive,inactive,inactive,inactive,inactive,–,inactive,inactive,inactive,–,0.928 µM (active),–,–,–,21.7 µM (active) and 18 µM (active),–,–,–,22 µM (active) and 11.1 µM (active)
O=C(O)C(F)(F)C(F)(F)C(F)F,inactive,inactive,inactive,inactive,inactive,inactive,inactive,inactive,inactive,inactive,–,–,–,–,–,–,–,–,–
CCCCCCCCCCCCCCCC[N+](C)(C)Cc1ccccc1,–,inactive,inactive,–,–,–,–,–,–,–,5.17 µM (active),9.34 µM (active),4.12 µM (active),–,5.09 µM (active),5.04 µM (active),4.62 µM (active),5.78 µM (active),38.8 µM (active)
